# Most compounds without a hit are left out; they make up all but 7.5% or so of the library.
# SMN2 splice up = qHTS Assay for Enhancers of SMN2 Splice Variant Expression; HEK293 SMN2-luciferase splicing reporter, luminescence, 30-36 h; Potency, µM (highest dose often 46.1 µM), inactives show at the highest dose activity change, positive = activation, hits mostly activators; 210,000 tested, 2.8% active; note: % of control where 0% means no effect; nearly all actives have a fitted effect of over 55% in size
#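 HEK293 cells carry an SMN2 minigene-luciferase reporter in which exon 7 inclusion puts luciferase in frame. Cells were seeded at 2000 cells/well, attached for 10-12 hours, then exposed to compounds for 30-36 hours at 37C before ONE-Glo luminescence.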
# Luc counter = Counterscreen for Luciferase (Kinase-Glo TM) Inhibition; Luciferin 4-monooxygenase (Photuris pensylvanica), Q27757; Kinase-Glo luciferase, ATP luminescence, 8 min; Potency, µM (titrated, usually from 38.3 µM), inactives show at the top dose activity change, negative = inhibition, actives largely listed as inhibitors; 200,000 tested, 0.28% active; AID 1379, 2008; note: % is set by controls: 0 for no effect and ±100 for the full control effect; nearly all actives have a fitted effect of over 60% in size
#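 Compounds were added to a substrate mix at pH 7.2 (50 mM imidazole, 10 uM ATP, within the enzyme's linear range), followed by Kinase-Glo detection reagent; luminescence was measured after 8 minutes at ambient temperature.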
# ELG1 genotoxic = qHTS screen for small molecules that induce genotoxicity in human embryonic kidney (HEK293T) cells expressing luciferase-tagged ELG1; HEK293T ELG1-luciferase reporter, luminescence, 16 h; Potency, µM (series often up to 46 µM), for the others: at the highest dose activity change, positive = activation, actives largely listed as activators; 330,000 tested, 1.3% active; AID 504466, 2011; note: % of control where 0% means no effect; nearly all actives have a fitted effect of over 60% in size
#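 DMSO vehicle served as control against compound-treated ELG1-luciferase HEK293T cells; exposure lasted 16 hr at 37 °C and 5% CO2, followed by ONE-Glo luminescence detection after 30 min.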
# Rab9 prom act = qHTS Assay for Rab9 Promoter Activators. AID 485297, 2010. Huh7 Rab9 promoter-luciferase reporter, luminescence, 24 h. Potency, µM (highest dose often 9.22 µM), inactives show top-dose activation, negative = inhibition, usual class: activators. 320,000 tested, 2.8% active; note: % of control where 0% means no effect; nearly all actives have a fitted effect of over 60% in size
#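 Luminescence read-out: Huh7 cells stably expressing Rab9-luciferase, treated 24 h with compound at 37 °C, then lysed with luciferase reagent for 10 min at ambient before reading.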
# NPC1 prom act = qHTS Assay for NPC1 Promoter Activators; Huh7 NPC1 promoter luciferase reporter, 24 h; Potency, µM (doses to about 9.22 µM), without a hit: at the top dose activation, hits mostly activators; 320,000 tested, 2.4% active; note: % of control where 0% means no effect; nearly all actives have a fitted effect of over 60% in size
#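 Quantitative HTS used a cell-based reporter: Huh7 cells stably bearing the NPC1 promoter upstream of luciferase were treated with compounds for 24 h, and promoter activation was read as luminescence.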
# FLuc modulator = qHTS profiling assay for firefly luciferase inhibitor/activator using purifed enzyme and Km concentrations of substrates (counterscreen for miR-21 project); purified FLuc, Km substrates, luminescence inhibition; Luciferin 4-monooxygenase (Photinus pyralis), P08659; 360,000 tested, 6.9% active; AID 588342, 2011; Potency, µM (series often up to 57.5 µM), without a hit: at the top dose activity change, negative = inhibition, usual class: inhibitors;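 note: plate controls were vehicle for no effect and reference inhibitor for full effect; nearly all actives have a fitted effect of over 55% in size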
# Target sequence (P08659 whole entry, looked up): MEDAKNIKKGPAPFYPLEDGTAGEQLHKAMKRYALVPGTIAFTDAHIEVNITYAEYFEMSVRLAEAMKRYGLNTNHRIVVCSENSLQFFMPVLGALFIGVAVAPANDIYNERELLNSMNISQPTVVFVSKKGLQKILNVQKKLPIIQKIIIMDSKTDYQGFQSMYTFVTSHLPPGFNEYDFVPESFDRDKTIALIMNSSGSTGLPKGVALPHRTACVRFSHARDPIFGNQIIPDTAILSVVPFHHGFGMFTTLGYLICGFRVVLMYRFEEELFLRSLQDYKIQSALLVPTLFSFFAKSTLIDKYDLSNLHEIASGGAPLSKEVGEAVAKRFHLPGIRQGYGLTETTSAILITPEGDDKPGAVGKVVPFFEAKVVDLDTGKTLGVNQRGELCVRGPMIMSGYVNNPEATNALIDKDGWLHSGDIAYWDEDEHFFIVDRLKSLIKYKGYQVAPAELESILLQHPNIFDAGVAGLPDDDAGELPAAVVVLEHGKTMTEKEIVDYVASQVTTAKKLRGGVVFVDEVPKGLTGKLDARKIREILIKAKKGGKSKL
#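 Biochemical qHTS of compounds, final roughly 60 µM downward over six points, against 10 nM purified firefly luciferase using Km concentrations of substrates (10 uM D-luciferin, 10 uM ATP) in Tris acetate pH 7.5 buffer; luminescence output.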
# Numbers without * were called inactive; ? = inconclusive; · = not tested or not shown; [ ] = remark or other dose. Calls come from the whole dose curve; as a rule, active = well fitted curve in the direction sought with a large enough effect; inconclusive = small, poorly fitted or top-dose-only effect, or another doubt; inactive = no such curve, though single readings can be large; an effect the other way counts as inactive or inconclusive. Potency is the fitted concentration of half-maximal effect.
SMILES,SMN2 splice up,Luc counter,ELG1 genotoxic,Rab9 prom act,NPC1 prom act,FLuc modulator
Cc1c(NC(=O)c2cn3ccccc3n2)cccc1-n1cnnn1,·,·,13%,18%,25%,?
Cc1ccccc1OCCCCn1cnc2ccccc21,-91%,19%,-5%,-19%,-9%,19µM*
Oc1c(Cl)cc(Cl)cc1C=Nc1cc(C(F)(F)F)ccc1N1CCc2ccccc2C1,·,·,?,?,?,1.9µM*
Cc1cc(C)c2sc(N3CCN(C(=O)C4CC4)CC3)nc2c1,·,·,·,·,·,12µM*
O=C1CCN(Cc2ccccc2)CCN1CCSc1ccccc1,·,·,?,4.5µM*,?,13µM*
O=C(Nc1cc(S(=O)(=O)Nc2ccc(Cl)cc2)ccc1N1CCCCC1)c1ccc(F)cc1Cl,-13%,4%,-4%,-6%,-8%,13%
CN(C)S(=O)(=O)c1ccc(NC(=O)CSc2nnc(-c3ccco3)n2N)cc1,·,·,1%,·,·,·
O=C(Nc1ccc(Cl)cc1)c1ccc(Br)cc1F,14µM*,-5%,3.3µM*,1µM*,1.4µM*,3µM*
Clc1cccc(Nc2ncnc3c2nc2n3CCCCC2)c1,·,·,·,·,·,6.7µM*
O=C(NC1CCCC1)c1cc(-c2cccs2)on1,?,-4%,9.2µM*,2µM*,1.6µM*,4.8µM*
O=C(NC(=S)Nc1ccc(CN2CCCCC2)cc1)c1ccco1,-4%,0%,3%,-1%,5%,-16%
Cc1ccccc1OCC(=O)Nc1nnc(-c2ccco2)s1,·,·,2%,-2%,-1%,-2%
O=C1C(C=NCCCN2CCOCC2)=C(O)c2ccccc21,-9%,-3%,15%,4%,-5%,?
CCOc1ccc(/C=C/C2=NNC(=O)CC2)cc1,11µM*,-28%,18µM*,?,?,15µM*
CN1C(=O)C(c2ccccc2[N+](=O)[O-])C(=O)c2ccccc21 (stereo not drawn),·,·,1%,1%,1%,-1%
COc1ccc(OCCSc2ncnc3nc[nH]c23)cc1,-18%,2%,?,?,?,17µM*
CC(=O)c1cccc(NC(=S)NC(=O)c2ccccc2Br)c1,-4%,-2%,1%,1%,6%,17µM*
CCOc1ccc(-c2cc(C(=O)NCCCN3CCCC3)c3ccccc3n2)cc1,·,·,13%,1%,2%,12µM*
COc1cccc(-c2cc(C(=O)NCc3cccs3)no2)c1,·,·,23µM*,3.2µM*,3.2µM*,4.8µM*
c1ccc2[nH]c(CCCc3nc4ccccc4[nH]3)nc2c1,·,·,1%,-2%,7%,-1%
O=c1oc2ccccc2cc1-c1nc(-c2cccs2)cs1,0%,17%,?,16%,10%,?
COc1cccc2c1cc1c(=O)n(CC(=O)N3CCN(c4cccc(C)c4)C(C)C3)nc(C)n12 (stereo not drawn),10%,·,·,·,·,-2%
CSCC(=O)N1CCc2ccc(NC(=O)c3ccccc3Cl)cc2C1,·,·,?,?,?,17µM*
C=CCn1c(SCC(=O)N2CCc3ccccc3C2)nc2ccccc2c1=O,·,-6%,-9%,-3%,1%,2%
COc1cc(/C=N/Nc2ccc(F)cc2F)cc(OC)c1O,-10%,-2%,10%,2%,2%,17µM*
SMILES,SMN2 splice up,Luc counter,ELG1 genotoxic,Rab9 prom act,NPC1 prom act,FLuc modulator
COc1cc(C(=O)Nc2nc3ccc(S(C)(=O)=O)cc3s2)cc(OC)c1C,·,·,-2%,1%,0%,-10%
COc1cccc(-c2cc(C(=O)Nc3ccccc3SC)no2)c1,16%,8%,?,?,?,7.6µM*
COC(=O)C(CC(=O)c1ccccc1)CC(=O)c1ccccc1,·,·,12%,0%[1.84 µM],15%,?
Fc1ccccc1OCCSc1ncnc2nc[nH]c12,?,-2%,?,?,26%,?
O=C(OCCc1cc2ccccc2c(=O)o1)c1cccs1,·,·,-1%,1%,26%,4.3µM*
O=C(Nc1ccc(-c2nc3cccnc3s2)cc1)c1ccc(Cl)nc1,·,·,10%,0.71µM*,0.89µM*,?
CC(C)c1ccc(Nc2nnc(SC3CCOC3=O)s2)cc1 (stereo not drawn),5%,-1%,-1%,0%,0%,7.6µM*
O=C(Nc1nnc(-c2ccc3c(c2)CCCC3)o1)c1ccccc1,-48%,-3%,?,-6%,4%,19µM*
CC(C)c1ccc(NC(=O)CN2C(=O)CCc3cc(S(=O)(=O)N4CCOCC4)ccc32)cc1,·,·,·,·,·,-15%
CCCCCN(C(=O)CN1CCC(Cc2ccccc2)CC1)c1c(N)n(CCCC)c(=O)[nH]c1=O,12%,-2%,0%,4%,-5%,-9%
COc1ccccc1CCNC(=O)c1nc(-c2cccs2)no1,?,-4%,?,?,?,17µM*
CCn1ncc(C(=O)Nc2cccc(Cl)c2)c1C,13µM*,-2%,?,?,3%,9.5µM*
Cc1ccc(C(=O)Nc2ccc(Cl)cc2C)c(Cl)c1,10µM*,-1%,2.9µM*,3.2µM*,0.89µM*,1.7µM*
COc1cc(OC)c(C(=O)OCC(=O)c2cc(C)n(CC3CCCO3)c2C)cc1OC (stereo not drawn),7%,3%,2%,3%,-1%,21µM*
CCOc1ccc(NC(=O)CSc2cn[nH]n2)cc1,·,·,2%,-5%,6%,?
O=C(O)c1cc2ccccc2c(Cc2cc3ccccc3c(C(=O)O)c2O)c1O (tested in a mixture with another compound),4%[20.6 µM],0%[17.1 µM],·,·,·,·
Cc1ccc(N(CC(O)CN2CCOCC2)S(=O)(=O)c2ccc([N+](=O)[O-])cc2)cc1 (stereo not drawn),·,·,0%,-4%,11%,0%
O=C(Nc1ccc(F)cc1)Nc1csc2c1CCCC2,-9%,·,·,·,·,?
CCc1ccc(OCC(=O)O/N=C(\N)c2ccccn2)cc1,·,·,7.3µM*,3.2µM*,3.2µM*,9.5µM*
